In PubChem BioAssay:
Active and inactive are the calls of the source.

Target: Luciferin 4-monooxygenase (Photinus pyralis) (UniProt P08659)
Assay: firefly luciferase enzyme inhibitors, primary screen, biochemical, luminescence, purified enzyme, 2006 set (AID 1141);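 also: cell-free assay with purified firefly luciferase at 100 ng per well in PBS; test concentration not given here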
Details: SteadyGlo luminescence, 30 min, higher = more signal, called active from +8 up or from −8 down

Sequence of Luciferin 4-monooxygenase (Photinus pyralis) (P08659 whole entry, looked up): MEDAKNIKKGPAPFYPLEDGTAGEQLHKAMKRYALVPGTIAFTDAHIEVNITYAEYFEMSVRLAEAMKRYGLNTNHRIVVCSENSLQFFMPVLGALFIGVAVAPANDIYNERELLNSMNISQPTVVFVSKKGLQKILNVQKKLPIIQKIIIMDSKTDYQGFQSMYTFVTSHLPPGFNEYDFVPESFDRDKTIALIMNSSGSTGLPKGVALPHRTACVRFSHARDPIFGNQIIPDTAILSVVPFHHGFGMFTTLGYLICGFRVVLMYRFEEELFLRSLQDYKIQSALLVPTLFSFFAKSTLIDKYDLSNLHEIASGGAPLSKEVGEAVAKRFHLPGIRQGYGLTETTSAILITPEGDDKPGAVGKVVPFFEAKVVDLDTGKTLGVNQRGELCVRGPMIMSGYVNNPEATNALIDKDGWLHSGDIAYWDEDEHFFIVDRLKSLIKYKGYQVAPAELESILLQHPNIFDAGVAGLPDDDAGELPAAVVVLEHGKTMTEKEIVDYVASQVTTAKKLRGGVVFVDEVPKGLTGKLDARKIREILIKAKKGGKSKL

SMILES | z-score
CCC#CCN(Cc1ccccc1Br)[C@H](/C=C/C1CC1)[C@@H](O)Cc1ccccc1 | 0.619 (inactive)
CCCCN1CC=CC23O[C@@H]4/C=C\CCCOC(=O)C4[C@H]2C(=O)N(CCO)[C@@H]3C1=O (some centres not stated) | 1.19 (inactive)
C=CCNC(=O)[C@@H]1[C@H]2C(=O)O[C@H](c3ccccc3)[C@H](c3ccccc3)N2[C@H](c2ccccc2OCCO)[C@@]12C(=O)N(C(=O)OCCOC)c1ccc(C#CC3(O)CCCCCC3)cc12 | 0.558 (inactive)
O=C(C1N=C(c2ccc(OCCCO)cc2)N(c2ccccc2)O1)N1CCCCC1 (configuration not stated) | -10.6 (active)
CN(C)CCCCCCNC(=O)[C@@H]1C[C@@H]2C(=O)N3CCC[C@H]3C(=O)N2[C@@H]1c1cccc(OCCO)c1 | -0.138 (inactive)
COC(=O)[C@@]1(Cc2ccccc2)[C@H]2c3cc(C(=O)N(C)C)n(Cc4ccc(C)o4)c3C[C@H]2CN1C(=O)c1ccccc1 | 0.429 (inactive)
O[C@@H](Cc1ccccc1)[C@@H](/C=C/C1CC1)N(CC#Cc1ccccc1)Cc1ccccc1Br | -0.375 (inactive)
COCC(=C=CC[C@H](O)c1ccc(OCCO)cc1)CCO | -1.36 (inactive)
NCCCCCNC(=O)[C@H]1C[C@H]2C(=O)N3CCC[C@H]3C(=O)N2[C@H]1c1cccc(OCCO)c1 | -0.165 (inactive)
CCCC[C@@H]1C[C@H]1[C@@H](NC(=O)c1cccs1)c1ccccc1C(F)(F)F | 1.75 (inactive)
CCOC(=O)C[C@H]1[C@H](OC(=O)Cc2ccc3c(c2)OCO3)[C@@H](NC(=O)C2CCCCC2)c2cc(OCCCO)ccc2N1C(=O)c1ccccc1 | -1.23 (inactive)
COc1cc(C(O)C2C=CC3C(=O)N(C)C(=O)C3N2Nc2ccccc2)cc(OC)c1OC (configuration not stated) | -1.36 (inactive)
COc1ccc([Si](C)(C)[C@@H]2[C@@H](CC(=O)N3Cc4ccccc4C[C@H]3CO)O[C@]3(C(=O)N(Cc4ccc(N5C(=O)c6cccc7cccc5c67)cc4)c4ccccc43)[C@H]2C)cc1 | -1.05 (inactive)
C=CCC(OC(C)=O)[C@@H]1[C@@H](N(Cc2ccc(-c3cccc(C(F)(F)F)c3)o2)C(=O)c2ccc(-c3ccccc3)cc2)c2cc(OCCCO)ccc2N1C(=O)Cc1ccc2ccccc2c1 (some centres not stated) | 0.429 (inactive)
C=CCNC(=O)[C@H]1[C@@H]2C(=O)O[C@@H](c3ccccc3)[C@@H](c3ccccc3)N2[C@@H](c2ccccc2OCCO)[C@]12C(=O)N(C(=O)OCCOC)c1ccc(C#CC3(O)CCCCCC3)cc12 | -1.64 (inactive)
COc1ccc([Si](C)(C)[C@@H]2[C@@H](CCO)O[C@]3(C(=O)N(Cc4cccc(NC(=O)[C@H](C)O)c4)c4ccccc43)[C@H]2C)cc1 | -0.355 (inactive)
CCCCC[C@H]1OC[C@@]23C=C(Br)[C@@H](CC12)[C@@]1(CO1)C3=O (some centres not stated) | -0.0658 (inactive)
C=CCN1Cc2ccccc2[C@@H]2OC(c3ccc(OCCCO)cc3)=N[C@]2(CC=C)C1=O | -1.91 (inactive)
Cc1ccc(NN2C(C(O)c3c(F)cccc3Cl)C=CC3C(=O)N(C4CCCCC4)C(=O)C32)cc1 (configuration not stated) | 0.289 (inactive)
CCCCC(CC)C(O)C1C=CC2C(=O)N(c3ccccc3)C(=O)C2N1Nc1ccc(C#N)cc1 (configuration not stated) | -1.92 (inactive)
NC(=O)[C@H]1[C@@H]2C(=O)O[C@@H](c3ccccc3)[C@@H](c3ccccc3)N2[C@@H](c2ccc(OCCO)cc2)[C@]12C(=O)Nc1ccc(C#CCCO)cc12 | -1.05 (inactive)
CCC1=C2CN(Cc3ccccc3)[C@@H](C(=O)Cc3ccccc3)C2C=CCC1 (some centres not stated) | 0.313 (inactive)
[N-]=[N+]=Nc1ccccc1C[C@]1(C(=O)NCC(O)CO)COC(c2ccc(OCCCO)cc2)=N1 (some centres not stated) | -4.04 (inactive)
CCCC=C(CCC)[C@@H](NP(=O)(c1ccccc1)c1ccccc1)c1ccc(-c2ccccc2)cc1 | 2.64 (inactive)
CCOC(=O)C[C@H]1[C@H](OC(=O)c2ccc(C(=O)c3ccccc3)cc2)[C@@H](NC(=O)c2ccc(-c3ccccc3)cc2)c2cc(OCCCO)ccc2N1C(=O)Cc1ccc(OC)cc1 | 0.408 (inactive)
CO[C@H]1O[C@H](CO)[C@@H](OC(=O)CCc2ccccc2)[C@@H]2OC(=O)[C@@H](Cc3ccccc3)C/C=C/C[C@H](Cc3ccccc3)C(=O)O[C@@H]12 | 0.769 (inactive)
CCOC(=O)C1=C[C@@H](c2ccccc2)N(S(=O)(=O)c2ccc(C)cc2)[C@H]1c1ccc(OC)cc1 | 1.51 (inactive)
